Assay [1] in a line: qHTS assay to identify small molecule agonists of the hypoxia (HIF-1) signaling pathway - cell viability counter screen (AID 1224844; calls by dose curve; note: nearly all actives have a fitted effect of over 50% in size; note: potency is the fitted concentration of half-maximal effect). A digest of the protocol:
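Same wells as the HIF-1 reporter screen; ME-180 cells carrying HRE-bla, 17 hr treatment at 37C; CellTiter-Glo luminescence read after 30 min at room temperature.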
(Quantitative high-throughput screening tests each substance at several concentrations.)

A short description of assay [2]: qHTS assay to identify small molecule agonists of H2AX (AID 1224845; active = well fitted activation curve with a large enough effect in the signal ratio in the repeat runs, not every such curve was filed as active; the % refers to the signal ratio). An outline of the steps: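 Wild-type CHO-K1 cells plated overnight, then exposed 3 hr at 37C to compounds at 15 concentrations (0.76% DMSO). Lysed, then HTRF anti-pH2AX(S139)-cryptate/anti-H2AX-d2 detection after 24 hr at room temperature; emissions 665 and 620 nm.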
Assay [3] can be described thus: qHTS assay to identify small molecule antagonists of the estrogen related receptor (ERR) signaling pathway from Tox21 library (AID 1224848). Note: nearly all actives have a fitted effect of over 50% in size. Note: potency is the fitted concentration of half-maximal effect. An outline of the steps:
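Tox21 10K compounds in DMSO tested for ERR pathway antagonism in NTP's ERR cell line; 18 h, 37 C exposure; ONE-Glo luminescence.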

Assay [4] can be described thus: qHTS assay to identify small molecule agonists of the estrogen related receptor (ERR) signaling pathway from Tox21 library (AID 1224849; calls by dose curve; note: nearly all actives have a fitted effect of over 15% in size). As to conditions: ERR reporter cell line, ONE-Glo luciferase, 18 h; at 92.4 µM (top of the series) unless noted. A digest of the protocol: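 Reporter cells (ERR, NTP source) treated with Tox21 10K compounds 18 h, 37 C. Readout: ONE-Glo luminescence, 30 min RT.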

The nature of assay [5]: qHTS RealTime-Glo MT Cell Viability Assay in HepG2 cells - 24 hour (AID 1224867). Note: nearly all actives have a fitted effect of over 50% in size. Note: potency is the fitted concentration of half-maximal effect. A digest of the protocol: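 HepG2 suspension premixed with RealTime-Glo reagents is plated at 600 cells per well and left 5 h at 37 C/5% CO2. Compounds in DMSO then go in, and bioluminescence reflecting viable cell number is recorded over 40 h.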
Assay [6] can be described thus: qHTS RealTime-Glo MT Cell Viability Assay in HEK293 cells - 32 hour (AID 1224868). Note: nearly all actives have a fitted effect of over 50% in size. Note: potency is the fitted concentration of half-maximal effect. An outline of the steps: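 Reads taken at 0, 8, 16, 24, 32 and 40 h from the same wells. HEK293 cells (600/well) carried RealTime-Glo reagents from seeding, with compound added after a 5 h settle at 37 C.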
Assay [7] is described as follows: A CellTox Green Cytotoxicity Assay to monitor cytotoxicity in HEK293 cells - 0 hour (AID 1224869). Note: nearly all actives have a fitted effect of over 50% in size. A digest of the protocol: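 Homogeneous no-lysis format: HEK293 cell suspension mixed with CellTox Green reagent, seeded, incubated 5 h at 37 C/5% CO2, then dosed by pintool with compound in DMSO.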
Assay [8] can be described thus: qHTS RealTime-Glo MT Cell Viability Assay in HepG2 cells - 40 hour (AID 1224870). Note: nearly all actives have a fitted effect of over 50% in size. Note: potency is the fitted concentration of half-maximal effect. A digest of the protocol: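 HepG2 cells mixed with RealTime-Glo MT reagents (NanoLuc plus cell-permeant prosubstrate) were seeded at 600 cells/well, incubated 5 h at 37 C/5% CO2, then pinned with compounds in DMSO; nonlytic luminescence tracked viability during 40 h treatment.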
Assay [9] is described as follows: qHTS assay to identify small molecule agonists of H2AX - cell viability counter screen (AID 1224847; calls by dose curve; note: nearly all actives have a fitted effect of over 30% in size; note: potency is the fitted concentration of half-maximal effect). A digest of the protocol: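 CHO-K1 wt, 1000 cells/well, o/n 37C; cpds 15 conc, 3 h 37C, 0.76% DMSO; CellTiter-Glo, 30 min RT, luminescence.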
The nature of assay [10]: qHTS assay to identify small molecule agonists of the hypoxia (HIF-1) signaling pathway (AID 1224846; active = well fitted activation curve with a large enough effect in the signal ratio in the repeat runs, not every such curve was filed as active; the % refers to the signal ratio). An outline of the steps:
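In ME-180 cells bearing an HRE-bla construct, 17 h treatment with DMSO-dissolved compounds at 37C was followed by CCF4-AM loading to quantify reporter induction.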

Structures are written as SMILES. A number with no mark means an inactive call. Inconclusive results are not listed. The source made the active and inactive calls. Unless noted, calls come from the whole dose curve; as a rule, active = well fitted curve in the direction sought with a large enough effect in the repeat runs; inconclusive = weak or mixed curves; inactive = no such curve, though single readings can be large; an effect the other way counts as inactive or inconclusive.
% is set by controls: 0 for no effect and ±100 for the full control effect.

On to `COC(=O)C1=C(C)NC(COC(N)=O)=C(C(=O)OC(C)C)C1c1cccc(Cl)c1Cl` (stereo not drawn), for which the Potency result in [1], in assay [2] and in assay [7] was “inactive” in each case. Also, the Potency in [3] was 26.6 µM (active); in assay [5] it was 23.9 µM (active); in assay [6], 26.8 µM (active). The activity change, positive = activation in assay [4] is -36.5% [at 42.5 µM].

With `CCCCCCc1ccc(-c2ccc(C#N)cc2)cc1`, the Potency entry in assay [1], in assay [2], in assay [3], in assay [5], in assay [6] and in assay [7] was “inactive” in each case. Besides, the Potency result in assay [8] is “inactive”. Also, the activity change, positive = activation in assay [4] was 1.68%.

As to `CC(=O)c1ccc2c(c1)N(CCCN(C)C)c1ccccc1S2`, the Potency result in [1], in assay [2], in assay [9], in assay [5], in assay [7] and in [8] was “inactive” throughout.

In the case of `CC(C)C[C@H]1C(=O)N2CCC[C@H]2[C@]2(O)O[C@](NC(=O)[C@@H]3C=C4c5cccc6[nH]c(Br)c(c56)C[C@H]4N(C)C3)(C(C)C)C(=O)N12`, the Potency result in [1], in assay [2] and in assay [9] was “inactive” throughout. Moreover, the Potency in assay [3] is 14.6 µM (active); in assay [5], 13.2 µM (active); in assay [8], 14.8 µM (active). In addition, in assay [4], the activity change, positive = activation was -64.1% [at 42.5 µM].

In the case of `C/C=C(/C(=C/C)c1ccc(OC(C)=O)cc1)c1ccc(OC(C)=O)cc1`, the Potency result in assay [1], in assay [2], in [9], in assay [5], in assay [6] and in assay [7] was “inactive” throughout. In addition, in assay [8], the Potency result is “inactive”.

Regarding `CNCCCCOc1ccccc1Cc1ccccc1`, the Potency entry in assay [1], in assay [10] and in [7] was “inactive” throughout. In addition, the Potency in [6] was 23.9 µM (active).

In the case of `CCCCc1ncc(/C=C(\Cc2cccs2)C(=O)O)n1Cc1ccc(C(=O)O)cc1`, the Potency entry in [1], in assay [10], in [9], in assay [5], in assay [6] and in [7] was “inactive” throughout. Further, the Potency entry in [8] was “inactive”.

Regarding `CCCCCCCC#N`, the Potency entry in [1], in assay [10], in assay [3], in assay [5], in [6] and in assay [7] was “inactive” in each case. Moreover, the Potency result in assay [8] is “inactive”. For the same compound, in assay [4], the activity change, positive = activation was 2.85%.

Consider `COc1ccc(C(=O)c2ccc(OC)cc2O)c(O)c1`, for which the Potency entry in assay [1], in assay [10], in assay [3], in assay [5], in [7] and in assay [8] was “inactive” in each case. Besides, the Potency in [6] is 27.7 µM (active).

As to `CC(=O)OC[C@H]1O[C@@H](n2ncc(=O)[nH]c2=O)[C@H](OC(C)=O)[C@@H]1OC(C)=O`, the Potency entry in assay [1], in [10], in assay [9], in [5], in assay [6] and in [7] was “inactive” each time. Besides, the Potency entry in assay [8] is “inactive”.

As for `C=C(C)C(=O)OCCOCC`, the Potency entry in [1], in assay [10], in assay [9], in [5], in [6] and in [7] was “inactive” in each case. The Potency result in assay [8] was “inactive”.

Turning to `O=C(CS)Nc1ccccc1`, the Potency result in assay [1], in [10], in assay [9], in assay [5], in assay [6] and in [7] was “inactive” each time. Further, in assay [8], the Potency result is “inactive”.

For the compound `Cn1c(=O)cc(Oc2ccc(F)cc2F)c2cnc(NCC(C)(C)O)nc21`, the Potency entry in [1], in [10], in assay [5], in [7] and in assay [8] was “inactive” each time. The Potency in assay [3] is 30.6 µM (active). Also, the activity change, positive = activation in assay [4] was -55.2%.

`CCCCCCCCCCCCCCCCCCOS(=O)(=O)O`: the Potency in assay [1] was 38.9 µM (active). Besides, the Potency entry in assay [2], in assay [5], in assay [7] and in assay [8] was “inactive” in each case.

For `Cc1ccc(C(=O)Oc2ccc(C(O)CNC(C)(C)C)cc2OC(=O)c2ccc(C)cc2)cc1` (stereo not drawn), the Potency result in assay [1], in assay [10], in assay [9] and in assay [7] was “inactive” each time. For the same compound, the Potency is 21.3 µM (active) in assay [5] and 23.9 µM (active) in assay [8].

For `C#CCN(C)CCCOc1ccc(Cl)cc1Cl`, the Potency entry in assay [1], in [2], in [5], in [7] and in assay [8] was “inactive” throughout.

For `C#C[C@]1(O)CC[C@H]2[C@@H]3CCc4cc(OC5CCCC5)ccc4[C@H]3CC[C@@]21C`, the Potency was 15.1 µM (active) in assay [1] and 23.9 µM (active) in assay [6]. Besides, the Potency result in assay [2], in assay [7] and in assay [8] was “inactive” each time.

With `CC(C)CC(=O)C1C(=O)c2ccccc2C1=O`, the Potency entry in assay [1], in assay [10], in [5], in assay [7] and in assay [8] was “inactive” in each case. For the same compound, in [3], the Potency is 30.6 µM (active). The activity change, positive = activation in [4] is -53.7%.

As for `Clc1ccc2c(c1)CCc1cccnc1C2=C1CCNCC1`, the Potency entry in [1], in [10] and in assay [9] was “inactive” in each case. Further, the Potency in [8] is 23.9 µM (active).

As for `COS(=O)(=O)C(F)(F)F`, the Potency result in assay [1], in assay [10], in [9], in assay [5], in assay [6] and in [7] was “inactive” in each case. In addition, in assay [8], the Potency entry was “inactive”.

With `CCOc1ccc(N)c([N+](=O)[O-])c1`, the Potency entry in assay [1], in [10], in [9], in [3], in assay [5] and in assay [8] was “inactive” in each case. The activity change, positive = activation in [4] was -0.453%.

For `CCNc1cc(O)ccc1C`, the Potency entry in [1], in assay [10], in assay [9], in assay [3], in [5] and in assay [6] was “inactive” throughout. The Potency entry in assay [7] and in assay [8] was “inactive” throughout. Moreover, in [4], the activity change, positive = activation was -8.23%.

On to `CC(C)Cc1ccc(C(C)C(=O)OCc2ccccn2)cc1` (stereo not drawn), for which the Potency entry in [1], in assay [10], in [9], in assay [5], in [7] and in assay [8] was “inactive” each time.

Take `Cc1ccc(N=Nc2c(O)c(C(=O)O)cc3ccccc23)c(S(=O)(=O)O)c1`: the Potency entry in assay [1], in assay [10], in [5], in assay [6], in assay [7] and in assay [8] was “inactive” in each case.

Consider `COc1cc(Cl)ccc1Oc1ccc(Cl)cc1Cl`, for which the Potency result in assay [1], in [10], in assay [3], in assay [6], in assay [7] and in assay [8] was “inactive” throughout. Also, in [9], the Potency was 97.9 µM (active).
